Spn PMK inh – blocks S. pneumoniae phosphomevalonate kinase; 65,000 tested, 0.49% active; purified PMK, PK/LDH-coupled NADH absorbance 340 nm; AID 539; inhibition, % at 10 µM;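 active = top-ranked compounds by inhibition in the single 10 µM screen, taking a fixed number of the strongest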;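 note: 0% = full reaction with DMSO carrier and 100% = background rate without enzyme reaction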
Abs 340nm – absorbance at 340 nm; compound absorbance at 340 nm, fold over control; fold change at 10 µM; AID 708; 65,000 tested, under 10 active;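 active = at 10 µM dose, initial 340 nm absorbance at least 2 fold that of control wells; inactive = change under 2 fold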;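 note: initial absorbance extrapolated from kinetic A340 decline of NADH oxidation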
Autofluor 339 – intrinsic fluorescence of library compounds, ex339/em460 – biochemical, MLSMR library, data from DPM-DC assay, artefact control, profiling panel; fluorescence fold increase at 10 µM; 65,000 tested, 5.5% active; AID 709; compound autofluorescence, ex339/em460 nm, NADH buffer; stronger effect = higher value; 1 = no-compound wells, NADH background;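 active = at 10 µM, mean starting fluorescence two-fold or more over control wells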;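 note: signal is the first read of a kinetic run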
NADH coupling – inhibitors of enzymes used to reach an NAD/NADH endpoint; coupled PK/LDH NADH assays, four targets; 65,000 tested, 0.02% active; IC50, µM (titrated, usually from 10 µM), without a hit: at the highest dose inhibition;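 active = single-dose screening hits from any of four coupled enzyme assays that gave an IC50 when retested across doses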;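 note: the DPM-DC format reads NADH fluorescence rather than 340 nm absorbance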
MK inhibit – blocks S. pneumoniae mevalonate kinase. purified MK, PK/LDH-coupled NADH absorbance 340 nm. inhibition, % at 10 µM. 65,000 tested, 0.48% active. AID 555;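 active = ranked among the strongest by inhibition in the single 10 µM screen, a fixed top-ranked set picked for dose follow-up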
DPM-DC inhibit – blocks S. pneumoniae diphosphomevalonate decarboxylase | purified DPM-DC, PK/LDH coupled NADH fluorescence | calls only at 10 µM | 65,000 tested, 0.49% active;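 active = the 320 compounds with the highest percent inhibition in the single-dose primary screen, excluding strongly autofluorescent ones, cut at about 32% in these data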;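 note: kinetic rate of NADH fluorescence loss reporting ADP formed by the decarboxylase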
An asterisk follows results filed as active; i = inactive; x = not tested or not shown; + = active, no number. Hits are enriched below; roughly 6.8% of the tested compounds scored in any of these assays.

SMILES	Spn PMK inh	Abs 340nm	Autofluor 339	NADH coupling	MK inhibit	DPM-DC inhibit
COCCNc1oc(-c2ccccc2Cl)nc1C#N	6.0	1.06	1.67	8.0%	5.0	i
O=C1NCCN1C(=O)C12CC3CC(CC(C3)C1)C2	10.0	1.02	1.09	3.0%	0.0	i
CCN1CCc2c(sc3c2c(NCc2ccco2)nc2nnnn23)C1	9.0	1.05	2.38*	8.0%	7.0	i
Cc1sc2nc3c4ccccc4c(NCc4ccco4)nn3c(=O)c2c1C	3.0	1.07	4.74*	3.0%	2.0	x
Cc1ccc(C)n1-c1ccc(N2CCOCC2)nc1	1.0	1.06	3.73*	5.0%	8.0	x
Cc1ccsc1CN1CCN(c2ccccn2)CC1	0.0	1.04	1.09	15.0%	45.0*	i
CCOC(=O)C1CCN(C(=O)CN(c2ccc(OC)c(OC)c2)S(=O)(=O)c2ccccc2)CC1	2.0	1.04	1.12	27.0%	71.0*	i
CC(C)CCn1c(SCC(=O)OCn2nnc3ccccc3c2=O)nc2ccccc2c1=O	14.0	1.01	0.97	5.0%	1.0	i
O=C(CN(CCN1CCOCC1)C(=O)Cn1nnc(-c2ccc(F)cc2)n1)NC1CCCCC1	7.0	1.02	3.6*	9.0%	11.0	x
COc1ccc(CNC(=O)c2ccc(NS(=O)(=O)c3c(C)noc3C)cc2)cc1	12.0	1.01	1.15	6.0%	6.0	i
CCCc1cc(=O)oc2cc(OCC(=O)Nc3cc(C)on3)ccc12	6.0	1.05	3.57*	9.0%	0.0	i
OCC#CCSc1nnc(-c2ccncc2)o1	12.0	1.03	1.13	8.0%	11.0	i
COC(=O)c1ccc2c(c1)N(Cc1nc(-c3cccc(Cl)c3)oc1C)C(=O)C1CCCN21 (centres undefined)	7.0	1.01	2.04*	2.0%	0.0	i
O=C(c1csc2c1CCCCC2)N1CCN(c2ncccn2)CC1	10.0	0.99	1.24	5.0%	6.0	i
CC1CCCN(c2ncnc3c2cnn3-c2ccccc2)C1 (centres undefined)	10.0	1.02	0.92	6.0%	4.0	i
O=C(c1coc(=O)c2ccccc12)N1CCN(Cc2ccccc2)CC1	1.0	1.01	1.13	1.0%	x	i
COc1ccc2cc(C(=O)NC3CCCCC3)c(=O)oc2c1	3.0	1.14	3.51*	7.0%	10.0	x
Cc1cc(C)n(-c2nc(NCC3CCCO3)c3c4c(sc3n2)COC(C)(C)C4)n1 (centres undefined)	9.0	1.05	3.72*	8.0%	7.0	x
COc1cc(OC)c(C2C(C(=O)N3CCOCC3)=C(C)NC3=C2C(=O)CC(C)(C)C3)cc1OC (centres undefined)	0.0	1.11	1.16	4.0%	6.0	i
Cc1nc2c(-c3ccccc3)c(C)nn2c(C)c1CCC(=O)NCc1ccco1	8.0	0.99	1.03	4.0%	8.0	i
CCOC(=O)Nc1ccc2c(c1)N(C(=O)N(CC)CC)c1ccccc1CC2	9.0	1.04	1.14	3.0%	0.0	i
CCOC(=O)c1sc(Nc2nc3c(OC)cccc3s2)nc1C	10.0	1.04	2.24*	9.0%	0.0	+
CCS(=O)(=O)N1CCN(Cc2ccccc2OC)CC1	18.0	1.03	1.05	9.0%	2.0	i
Cc1cc(N2CCCCC2)n2ncc(-c3ccc(Cl)cc3)c2n1	3.0	1.01	3.73*	10.0%	16.0	x
O=C(Nc1cccc(Cl)c1)Nc1ccc2c(c1)OCO2	8.0	1.06	1.12	3.0%	1.0	i
SMILES	Spn PMK inh	Abs 340nm	Autofluor 339	NADH coupling	MK inhibit	DPM-DC inhibit
COc1ccccc1N1CCN(CC(=O)c2ccc3ccn(C(C)=O)c3c2)CC1	0.0	1.07	1.33	2.0%	3.0	i
COc1ccc2nc(NC(=O)c3cccc(OCc4c(C)noc4C)c3)sc2c1	6.0	1.03	4*	6.0%	6.0	x
CC1CCN(S(=O)(=O)c2ccc3[nH]cc(C(=O)NCCN4CCOCC4)c(=O)c3c2)CC1	12.0	1.01	1.81	2.0%	0.0	x
Cc1c(-c2ccccc2)sc(N)c1C(=O)N1CCOCC1	11.0	1.01	1.23	4.0%	0.0	i
CSc1nc(C)cc(-n2ccc(=O)[nH]c2=O)n1	7.0	1.08	1.11	9.0%	16.0	i
O=C(Cn1c(-c2ccccc2)noc1=O)NCc1ccccc1	4.0	0.98	1.13	3.0%	5.0	i
CCOC(=O)c1cnc(-n2nc(C)cc2C)nc1NC	11.0	1.03	1.91	10.0%	4.0	i
